FBPA Giardia inh = Giardia lamblia aldolase inhibition | Potency, µM (titrated, usually from 59.6 µM), for inactives: top-dose activity, negative = inhibition, usual class: inhibitors | purified Giardia FBPA | AID 2451 | A8B2U2 | 0.71% of 290,000 active; further: potency means the concentration at half of the fitted maximal effect; on the % scale 0 is the no-effect control and ±100 the full control effect; nearly all actives have a fitted effect of over 55% in size
Target sequence (A8B2U2 whole entry, looked up): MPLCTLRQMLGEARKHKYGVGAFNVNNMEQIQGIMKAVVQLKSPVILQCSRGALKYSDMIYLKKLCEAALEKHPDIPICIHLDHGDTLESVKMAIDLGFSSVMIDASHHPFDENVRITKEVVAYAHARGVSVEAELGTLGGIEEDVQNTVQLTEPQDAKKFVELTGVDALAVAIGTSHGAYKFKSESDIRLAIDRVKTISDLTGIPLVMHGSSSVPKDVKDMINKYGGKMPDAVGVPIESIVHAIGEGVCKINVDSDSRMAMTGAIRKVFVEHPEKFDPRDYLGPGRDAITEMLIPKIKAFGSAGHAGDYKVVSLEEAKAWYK
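Giardia FBPA (40 nM reagent) was preincubated 10 min at RT with compound (up to 57.5 uM final), then substrate plus GAPDH/TPI/NAD/arsenate coupling system with diaphorase/resazurin was added; resorufin fluorescence (525/598 nm) was read after 20 min.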
NS1 function inh = influenza NS1 inhibition; Potency, µM (titrated, usually from 46.1 µM), for inactives: top-dose activity, positive = more growth; 0.4% of 270,000 active; calls by dose curve; further: potency means the concentration at half of the fitted maximal effect; actives are rising curves; nearly all actives have a fitted effect of over 50% in size
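In this qHTS, NS1 from influenza A is expressed in budding yeast, where it slows growth. Cells are switched from glucose to 2% galactose medium (pH 6.0, -URA), treated with compound, and growth recovery is read at OD600.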
LmPK inhibitor = inhibitors of Leishmania mexicana pyruvate kinase; purified LmPK, Kinase-Glo ATP luminescence, 1 h; Potency, µM (highest dose often 57.5 µM), without a hit: top-dose activity change, negative = inhibition, usual class: inhibitors; 0.37% of 290,000 active; AID 1721; further: potency means the concentration at half of the fitted maximal effect; on the % scale 0 is the no-effect control and ±100 the full control effect
Target sequence (Q27686 whole entry, looked up): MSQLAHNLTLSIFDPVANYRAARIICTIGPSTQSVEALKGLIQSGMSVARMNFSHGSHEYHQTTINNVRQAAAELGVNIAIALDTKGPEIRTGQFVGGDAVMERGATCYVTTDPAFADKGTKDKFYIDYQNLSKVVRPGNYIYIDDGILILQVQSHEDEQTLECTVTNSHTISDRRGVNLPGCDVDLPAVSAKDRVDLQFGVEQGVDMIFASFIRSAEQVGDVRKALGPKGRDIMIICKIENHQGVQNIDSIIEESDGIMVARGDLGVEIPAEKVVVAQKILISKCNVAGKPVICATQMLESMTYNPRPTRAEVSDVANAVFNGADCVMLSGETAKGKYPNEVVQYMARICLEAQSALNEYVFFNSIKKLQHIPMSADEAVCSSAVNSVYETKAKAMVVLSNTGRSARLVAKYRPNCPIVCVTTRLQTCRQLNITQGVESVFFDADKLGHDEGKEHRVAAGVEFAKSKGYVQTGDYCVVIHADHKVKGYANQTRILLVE
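Pyruvate kinase activity monitored as ATP production (luciferase luminescence). Conditions: 0.1 nM enzyme, 0.5 mM PEP, 0.1 mM ADP, 1 h, RT; normalized against uninhibited and no-enzyme wells.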
TbPYK inhibitor = inhibitors of Trypanosoma brucei pyruvate kinase | TbPYK enzyme, Kinase-Glo Plus ATP luminescence, 45 min | Potency, µM (titrated, usually from 76.8 µM), for the others: at the top dose activity, negative = inhibition, usual class: inhibitors | 0.12% of 410,000 active | AID 624173; further: potency means the concentration at half of the fitted maximal effect; on the % scale 0 is the no-effect control and ±100 the full control effect; nearly all actives have a fitted effect of over 50% in size
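Enzyme and substrate buffer are dispensed first and compound is pin-transferred. ADP at 130 uM final then starts the reaction, which runs 45 min at room temperature. Detection reagent is added for 10 min before luminescence is imaged.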
RE007 growth inh = less growth of the S. pombe RE007 Vpr strain | S. pombe RE007 Vpr strain, BacTiter-Glo ATP luminescence, 24 h | Potency, µM (top dose mostly 92.2 µM), for inactives: top-dose activity change, negative = less growth, hits mostly inhibitors | 0.21% of 360,000 active; active means well fitted falling curve with a large enough effect; inconclusive means small, poorly fitted or top-dose-only effect; inactive means no such curve, though single readings can be large or run the other way; further: potency means the concentration at half of the fitted maximal effect; on the % scale 0 is the no-effect control and ±100 the full control effect; nearly all actives have a fitted effect of over 50% in size
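Fission yeast strain RE007, carrying one chromosomally integrated HIV-1 vpr copy, was seeded at OD 0.01 in PMG+AL medium with 23 nL pinned compound. After 24 h at 30 °C and 99% humidity, viability was read by BacTiter-Glo luminescence.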
Sm TGR inh = blocks Schistosoma mansoni thioredoxin glutathione reductase; AID 485364; Q962Y6; Potency, µM (doses to about 114 µM), without a hit: at the highest dose activity change, negative = inhibition, usual class: inhibitors; 3% of 360,000 active; purified TGR, DTNB reduction, TNB absorbance 405 nm; further: potency means the concentration at half of the fitted maximal effect; on the % scale 0 is the no-effect control and ±100 the full control effect; nearly all actives have a fitted effect of over 60% in size
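First, TGR (20 nM dispensed) and NADPH were mixed with compound. Second, a 15 min room-temperature incubation followed. Third, further NADPH and then DTNB were added to start the reaction. Finally, TNB absorbance was monitored kinetically.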
NS1 inh valid = validation of influenza NS1 protein function inhibitors; shares compounds with NS1 function inh; influenza NS1 function cell assay, 15-point titration; activity change, negative = inhibition, % at 32.9 µM; 1,400 tested, under 10 active; AID 492980; calls by dose curve; further: 0% is about no effect
PR8 titer = influenza virus titer reduction, NS1 project | virus titer (log TCID50), log10 TCID50 at 5 µM | AID 504647 | shares compounds with NS1 function inh | 30% of 95 active | MDCK infected influenza A/PR/8/34, virus titer TCID50; active compounds read low; call rule not given here
Numbers without * were called inactive; u = inconclusive; x = no result given; [ ] = dose if it differs, or a comment. Compounds with a hit are over-represented: about 3.5% of the library has one in this group of screens. Unless noted, the call rests on the fitted dose curve; in most records, active means well fitted curve in the direction sought with a large enough effect; inconclusive means small, poorly fitted or top-dose-only effect, or another doubt; inactive means no such curve, though single readings can be large; an effect the other way counts as inactive or inconclusive.

SMILES	FBPA Giardia inh	NS1 function inh	LmPK inhibitor	TbPYK inhibitor	RE007 growth inh	Sm TGR inh	NS1 inh valid	others
O=C(OCC(=O)N1CCCCC1)c1cc2ccccc2cc1O	-0.8%	-32.3%	-2.7%	-10.3%	-29.8%	-2.8%	x
CCCCC(Sc1nc2cc3c(cc2c(=O)n1CCCC(=O)NCc1ccc(OC)cc1)OCO3)C(=O)OCC (stereo not drawn)	x	x	x	0.0%	x	1.5%	x
COc1cc(CN(C(=O)c2ccc(C)cc2)c2ccccn2)cc(OC)c1OC	x	x	x	-6.7%	x	1.4%	x
CC(C)OC(=O)c1ccc(Cn2nnc3sc4c(c3c2=O)CCCC4)cc1	x	x	x	3.5%	x	10.5%	x
COc1ccc2oc(/C=C/N(C)C)c(C(=O)c3ccc(Cl)cc3)c2c1	-1.8%	12.6µM*	2.7%	-4.6%	u	-32.6%	-27.9
CC(=O)c1ccc2c(c1)C1C(Cl)C(Sc3ccccc3[N+](=O)[O-])CC1C(c1ccccc1[N+](=O)[O-])N2 (stereo not drawn)	u	2µM*	-1.4%	4.4%	2.4%	-3.9%	10.9
Cc1cc(C)cc(NC(=O)Nc2ccccc2OCc2cc(=O)n3ccccc3n2)c1	x	x	x	-2.0%	x	4.9%	x
Clc1ccc(/C=C/c2ncc[nH]2)c(Cl)c1	-9.2%	-79.0%	-3.7%	-8.2%	-17.7%	1.2%	x
C=CCN1C=C2C(=O)C(C)(OC(=O)C3CCCC3)C(=O)C(c3ccccc3)=C2C=C1CCCC(=O)OC (stereo not drawn)	u	0.4%	-7.4%[11.5 µM]	0.1%	-12.0%	u	x
COc1cc(C2C(C(=O)c3cc4ccccc4o3)=C(O)C(=O)N2CCN2CCOCC2)ccc1OCCC(C)C (stereo not drawn)	-5.2%	7.4%	0.8%	-3.2%	-25.2%	-19.0%	x
COc1ccccc1C(=O)N(Cc1sccc1C)C1CCS(=O)(=O)C1 (stereo not drawn)	-2.1%	3.16µM*	2.9%	2.8%	9.5%	6.3%	3.0
COCCn1c(C)cc(/C=C2/NC(=O)N(c3ccc(Cl)cc3)C2=O)c1C	-5.2%	u	-0.9%	-2.8%	5.6%	-4.8%	8.0
O=C(O)c1cc(Cl)c2c(c1)[C@@H]1C=CC[C@@H]1[C@H](c1ccc(S(=O)(=O)N3CCOCC3)cc1)N2	-25.1%	14.1µM*	-14.5%	u	-4.5%	14.1µM*	29.6
CC(C)COc1ccc(-c2nn(-c3ccccc3)cc2C(=O)Nc2nccs2)cc1	-1.1%	11.2µM*	1.8%	0.0%	12.3%	9.2%	-0.1
Cc1ccc(S(=O)(=O)N2CCN(C(=O)CC(C)n3cncn3)CC2)cc1C (stereo not drawn)	4.7%	u	-5.3%	0.8%	-11.3%	5.0%	-9.1
CC(C)CC(=O)NC(NC(=S)Nc1sc2c(c1C#N)CCCC2)C(Cl)(Cl)Cl (stereo not drawn)	6.9%	7.08µM*	-0.3%	-2.6%	-3.2%	3.2%	-11.5	PR8 titer=8.33
Cc1c(C(=O)N(Cc2ccco2)Cc2ccccc2Cl)oc2ccc(F)cc12	x	x	x	-7.1%	x	-34.2%	x
COc1cc(C(=S)N2CCCC2)cc(OC)c1O	-11.2%	3.98µM*	8.6%	-14.8%	-3.7%	3.6%	6.0
O=C(Nc1cccc(F)c1)[C@H](CSCc1ccccc1)N1Cc2ccccc2C1=O	x	x	x	-12.1%	x	-8.1%	x
CN(C)N1C(N)=C(C#N)C(c2cccc3ccccc23)C2=C1CC(c1ccccc1)CC2=O (stereo not drawn)	-19.3%	22.4µM*	3.2%	1.6%	2.2%	-2.9%	-0.5
CNC(=O)COc1ccc(S(=O)(=O)Nc2ccc(OC)cc2)cc1	4.0%	-2.0%	5.4%	-3.8%	17.1%	-11.5%	x
N#Cc1nc(COc2cccc(Cl)c2)oc1NCCc1ccccc1	x	x	x	-4.6%	x	0.1%	x
Cc1ccc(S(=O)(=O)NCl)cc1	x	x	x	5.4%	x	x	x
CC(=O)c1ccc(Nc2c([N+](=O)[O-])ccc3nonc23)cc1	-0.5%	5.9%	0.0%	4.4%	4.8%	-14.0%	x
Cn1cc(S(=O)(=O)N2CCCCCC2)cc1C(=O)N1CCN(c2cccc(Cl)c2)CC1	x	x	x	-11.5%	x	-0.5%	x
SMILES	FBPA Giardia inh	NS1 function inh	LmPK inhibitor	TbPYK inhibitor	RE007 growth inh	Sm TGR inh	NS1 inh valid	others
O=C(Cn1cnc([N+](=O)[O-])n1)NCc1ccccc1	-14.1%	3.55µM*	-2.8%	-3.7%	14.8%	3.3%	3.0
CN1CCc2cc(NC(=O)Nc3cccnc3)ccc21	-3.0%	25.1µM*	x	x	x	x	-0.2
COC(=O)c1[nH]c2ccc(C)cc2c1NS(=O)(=O)c1ccc(F)c(C)c1	-23.7%	1.78µM*	2.5%	-12.8%	-17.3%	-23.8%	-38.8
CSc1nc2ccccc2cc1/C=C(\C#N)c1cccc(C)c1	-0.2%	-1.2%	2.9%	-2.1%	13.3%	-2.5%	x
O=C(Nc1ccc(Cl)c(Cl)c1)Nc1cc(S(=O)(=O)N2CCOCC2)ccc1N1CCCC1	1.1%	11.2µM*	-0.1%	-13.8%	-1.8%	1.2%	6.8
COc1ccccc1NC(=O)CC(=O)CSc1nnc(-c2ccc(C)cc2)n1-c1ccccc1	4.7%	14.1µM*	0.5%	1.2%	x	-2.7%	7.7
COc1ccc(OC(=O)c2ccncc2)cc1	7.3%	u	-6.0%	-16.7%	-9.6%	7.0%	-2.5
CCCn1c(C)nc2c(c1=O)c1nc3ccccc3nc1n2CCC1=CCCCC1	-1.2%	2µM*	-5.7%	0.6%	3.6%	-20.9%	u
Cc1cccc2cc(CN(CCCN3CCOCC3)Cc3nnnn3C(C)(C)C)c(=O)[nH]c12	-5.1%	1.3%	2.2%	-0.7%	8.9%	u	x
COc1ccccc1CCNC(=O)c1ccc2c(c1)c(C)c(C)n2C	x	x	x	-5.7%[15.4 µM]	x	-2.5%	x
CCCCC1=CC2=CC(=O)C(C)(OC(=O)CC)C(=O)C2=CN1CCOC (stereo not drawn)	u	u	-0.7%[11.5 µM]	-7.9%	-16.0%	2.6%	8.4
Cn1cccc1C(=O)NC(=O)COC(=O)c1ccc(O)cc1	-2.2%	10µM*	2.6%	-0.7%	1.2%	-3.7%	-21.9
COc1ccc(CC(=O)NCc2ccc3c(c2)CCN3C(=O)c2ccccc2)cc1OC	x	x	x	2.3%	x	-2.5%	x
Cc1cccc(-c2nc(CS(=O)CC(=O)NCc3ccco3)c(C)o2)c1 (stereo not drawn)	-0.4%	8.9%	-3.9%	-8.0%	1.4%	u	x

Source: PubChem BioAssay (National Center for Advancing Translational Sciences (NCATS))
